Calls of active or inactive are those of the source.
Tests used:
[1] = test system: Human papillomavirus type 1a protein E7 (residues 44-93); experiment: small molecules binding HPV E7 44-93 – biochemical, small-molecule microarray, residues 44-93, 635 nm fluorescence, primary screen (AID 1108); conditions: fluorescence 635 nm, higher = more signal;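 also: E7 fragment applied at 1 µg/mL in TBST for 1 h at 4 C; score combines spot fluorescence with its signal to noise ratio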
[2] = hepatitis C replication reporter changes, two-sided – Huh7 cells, luciferase reporter, HCV replication inhibitor project, primary screen (AID 1109); conditions: Huh7 HCV replicon luciferase reporter, 48 h; higher = more signal;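 also: huh7 hepatoma cells harbouring a luciferase neomycin HCV replicon reporter; luciferase luminescence as measure of HCV replicon replication; test concentration not given here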
[3] = target: Left-right determination factor 2 (Homo sapiens) (UniProt O00292); experiment: small molecules binding LEFTY2 protein – biochemical, small-molecule microarray, 635 nm fluorescence scan, primary screen (AID 1110); conditions: higher = more signal
Chain of Left-right determination factor 2 (Homo sapiens) (O00292 whole entry, looked up): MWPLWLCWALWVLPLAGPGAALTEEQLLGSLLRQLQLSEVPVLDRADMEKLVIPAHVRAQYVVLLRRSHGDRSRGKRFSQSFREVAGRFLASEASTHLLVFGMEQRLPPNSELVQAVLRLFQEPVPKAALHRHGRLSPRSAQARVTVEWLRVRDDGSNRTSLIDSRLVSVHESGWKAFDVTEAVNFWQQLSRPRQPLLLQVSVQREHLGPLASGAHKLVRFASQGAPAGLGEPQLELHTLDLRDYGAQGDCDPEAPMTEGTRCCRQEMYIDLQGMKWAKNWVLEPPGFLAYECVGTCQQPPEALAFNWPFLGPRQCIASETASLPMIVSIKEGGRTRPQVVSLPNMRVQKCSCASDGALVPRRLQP

[4] = target: Calmodulin-1 (Homo sapiens) (UniProt P0DP23); experiment: small molecules binding calmodulin-1 with EGTA – biochemical, small-molecule microarray, Cy5-labelled CALM1, profiling panel (AID 1111); conditions: Cy5-CALM1 binding fluorescence, higher = more signal;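 also: labelled calmodulin applied in Tris saline Tween buffer holding calcium plus EGTA and DTT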
[5] = target: Calmodulin-1 (Homo sapiens) (UniProt P0DP23); experiment: small molecules binding Ca-loaded calmodulin-1 – biochemical, small-molecule microarray, Cy5-labelled CALM1, plus calcium, artefact control for SMM control-protein annotation, profiling panel (AID 1112); conditions: Cy5-CALM1 binding fluorescence, higher = more signal;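 also: score merges spot fluorescence with signal to noise from triplicate slides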
[6] = probe aWnt5a binding to arrayed compounds – biochemical, biotinylated probe, 635/667 nm fluorescence, primary screen (AID 1113); conditions: small-molecule microarray, higher = more signal;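 also: score merges 667 nm fluorescence intensity with signal-to-noise per printed feature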
[7] = probe aShh binding to arrayed compounds – biochemical, biotinylated probe, 635/667 nm fluorescence, primary screen (AID 1114); conditions: small-molecule microarray, higher = more signal;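 also: probe is biotin-labelled aShh protein from a stem cell growth factor screen; measures binding of labelled protein to compounds printed on the slide; score merges feature fluorescence at 667 nm with signal-to-noise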
[8] = probe aNog binding to arrayed compounds – biochemical, biotinylated probe, 635/667 nm fluorescence, primary screen (AID 1115); conditions: small-molecule microarray, higher = more signal;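 also: probe is biotinylated aNog protein used at 0.15 µg/mL for 1 h at 4 C; z-score combines 667 nm fluorescence of each spot with its signal to noise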
[9] = target: Torsin-1A-interacting protein 1 (Homo sapiens) (UniProt Q5JTV8); experiment: compound microarray binding of lysate hLAP1 – cell lysate, small-molecule microarray, COS7 lysate, 635/667 nm fluorescence, primary screen (AID 1116); conditions: 635 nm fluorescence, higher = more signal
Chain of Torsin-1A-interacting protein 1 (Homo sapiens) (Q5JTV8 whole entry, looked up): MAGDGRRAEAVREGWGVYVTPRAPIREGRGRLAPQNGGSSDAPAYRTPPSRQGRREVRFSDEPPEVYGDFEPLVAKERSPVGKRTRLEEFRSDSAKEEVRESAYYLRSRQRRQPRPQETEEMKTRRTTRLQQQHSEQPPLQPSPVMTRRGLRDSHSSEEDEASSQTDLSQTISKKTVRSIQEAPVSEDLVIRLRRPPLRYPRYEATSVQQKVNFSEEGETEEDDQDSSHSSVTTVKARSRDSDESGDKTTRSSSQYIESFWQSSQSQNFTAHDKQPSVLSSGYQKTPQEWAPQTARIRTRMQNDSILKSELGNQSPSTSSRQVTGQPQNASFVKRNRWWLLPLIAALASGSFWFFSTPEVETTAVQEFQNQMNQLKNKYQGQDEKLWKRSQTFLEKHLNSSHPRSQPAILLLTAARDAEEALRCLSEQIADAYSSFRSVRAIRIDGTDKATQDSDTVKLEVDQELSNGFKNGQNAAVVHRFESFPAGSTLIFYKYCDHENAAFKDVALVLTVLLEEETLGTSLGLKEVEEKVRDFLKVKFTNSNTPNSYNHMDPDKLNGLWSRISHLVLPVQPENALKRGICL

[10] = target: Alpha-bungarotoxin (Bungarus multicinctus) (UniProt P60615); experiment: compounds binding labelled alpha-BTX control protein – biochemical, small-molecule microarray, Alexa647 label, 635/667 nm fluorescence, artefact control for SMM control protein annotation, profiling panel (AID 1117); conditions: alpha-BTX-A647 binding fluorescence, higher = more signal
Chain of Alpha-bungarotoxin (Bungarus multicinctus) (P60615 whole entry, looked up): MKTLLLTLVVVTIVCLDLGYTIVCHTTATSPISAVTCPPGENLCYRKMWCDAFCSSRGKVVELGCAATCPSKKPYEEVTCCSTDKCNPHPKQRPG

Albumin (Bos taurus) = Albumin (Bos taurus) (UniProt P02769); experiment: compounds binding labelled BSA control protein – biochemical, small-molecule microarray, Alexa647 label, 635/667 nm fluorescence, artefact control for SMM control protein annotation, profiling panel (AID 1118); conditions: BSA-A647 binding, fluorescence 635 nm, higher = more signal;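 also: score merges 667 nm emission intensity and signal-to-noise per printed compound spot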
Chain of Albumin (Bos taurus) (P02769 whole entry, looked up): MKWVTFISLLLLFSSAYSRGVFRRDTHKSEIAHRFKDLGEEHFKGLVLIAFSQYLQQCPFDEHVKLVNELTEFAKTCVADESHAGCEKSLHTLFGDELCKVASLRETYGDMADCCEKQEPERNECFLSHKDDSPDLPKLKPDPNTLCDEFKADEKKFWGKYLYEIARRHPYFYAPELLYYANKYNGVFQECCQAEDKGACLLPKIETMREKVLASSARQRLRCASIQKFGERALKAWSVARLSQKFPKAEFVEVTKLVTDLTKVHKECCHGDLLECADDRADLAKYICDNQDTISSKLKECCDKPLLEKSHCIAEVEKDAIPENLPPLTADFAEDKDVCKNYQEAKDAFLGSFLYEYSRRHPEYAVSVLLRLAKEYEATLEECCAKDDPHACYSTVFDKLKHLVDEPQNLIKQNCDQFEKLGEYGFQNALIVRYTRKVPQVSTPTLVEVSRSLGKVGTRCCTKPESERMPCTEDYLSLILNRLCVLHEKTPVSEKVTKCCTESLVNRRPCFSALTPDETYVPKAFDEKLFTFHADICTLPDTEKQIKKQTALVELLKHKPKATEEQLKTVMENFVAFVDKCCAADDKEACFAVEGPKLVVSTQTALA

[11] = probe aXIP binding to arrayed compounds – biochemical, NeuroSMM set, 635/667 nm fluorescence, primary screen (AID 1119); conditions: small-molecule microarray, higher = more signal, called active from +8 up or from −8 down;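 also: probe is the protein aXip251-270 applied at 1 µg/mL to compound-printed slides; binding of probe to printed compounds measured as 667 nm fluorescence plus signal to noise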
[12] = probe aNOTCH3 binding on compound microarray – biochemical, small-molecule microarray, 635/667 nm fluorescence, primary screen (AID 1120); conditions: higher = more signal;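 also: probe is a biotin-tagged antibody raised against NOTCH3 rather than NOTCH3 protein; score merges spot fluorescence near 667 nm with spot signal to noise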
[13] = probe aNOTCH2 binding on compound microarray – biochemical, small-molecule microarray, 635/667 nm fluorescence, primary screen (AID 1121); conditions: higher = more signal;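 also: score merges feature fluorescence read at 667 nm with its signal to noise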
[14] = target: Carbonic anhydrase 2 (Homo sapiens) (UniProt P00918); experiment: compounds binding carbonic anhydrase 2 – biochemical, small-molecule microarray, Alexa647-labelled CAII, profiling panel (AID 1122); conditions: CAII-A647 binding fluorescence, higher = more signal
[15] = COS7 lysate on small-molecule microarray, probe aHis, 635 nm (AID 1123); conditions: COS7 cell lysate, fluorescence, higher = more signal;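 also: z-score combines 667nm fluorescence intensity with signal-to-noise per printed compound spot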
[16] = probe aLAP1 signal on lysate-treated microarray – cell lysate, small-molecule microarray, COS7 lysate, primary screen (AID 1124); conditions: probe aLAP1, fluorescence, higher = more signal;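 also: lysate comes from COS7 cells expressing LAP1 and is applied at 0.3 µg/mL; score merges spot fluorescence near 667 nm with signal-to-noise over triplicate slides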
Sam68 (KHDRBS1) = experiment: compounds binding KHDRBS1 protein – biochemical, small-molecule microarray, 635 nm fluorescence, primary screen (AID 1125); conditions: higher = more signal;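 also: score merges 667 nm channel intensity with signal to noise over triplicate slides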
[17] = test system: Chordin-like protein 2 (CHRDL2); experiment: compounds binding chordin-like 2 – biochemical, small-molecule microarray, 635 nm fluorescence, primary screen (AID 1126); conditions: fluorescence 635 nm, higher = more signal;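 also: printed compound slides probed with Chrdl2 protein at 4 µg/mL for 1 h at 4 C; score merges 667 nm emission intensity with signal to noise over three replicate slides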
[18] = target: Concanavalin-A (Canavalia ensiformis) (UniProt P02866); experiment: compounds binding concanavalin A lectin – biochemical, small-molecule microarray, Alexa647 label, 635 nm, artefact control for SMM control protein annotation, primary screen (AID 1127); conditions: ConA-A647 binding fluorescence, higher = more signal;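 also: z combines 667 nm emission intensity with signal-to-noise across three replicate slides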
Chain of Concanavalin-A (Canavalia ensiformis) (P02866 whole entry, looked up): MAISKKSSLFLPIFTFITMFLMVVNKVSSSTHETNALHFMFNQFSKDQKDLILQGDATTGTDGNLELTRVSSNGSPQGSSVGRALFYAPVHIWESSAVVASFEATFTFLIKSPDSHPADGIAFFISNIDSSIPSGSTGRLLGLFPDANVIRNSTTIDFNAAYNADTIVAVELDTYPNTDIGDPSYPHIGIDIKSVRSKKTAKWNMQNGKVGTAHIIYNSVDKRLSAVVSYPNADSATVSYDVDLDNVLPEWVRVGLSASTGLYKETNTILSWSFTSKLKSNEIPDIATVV

SMILES | composite z-score [1] | z-score [2] | composite z-score [3] | composite z-score [4] | composite z-score [5] | composite z-score [6] | composite z-score [7] | composite z-score [8] | composite z-score [9] | composite z-score [10] | composite z-score (Albumin (Bos taurus)) | composite Z-score [11] | composite z-score [12] | composite z-score [13] | composite z-score [14] | composite z-score [15] | composite z-score [16] | composite z-score (Sam68 (KHDRBS1)) | composite z-score [17] | composite z-score [18]
CC(=O)C1=CCC(c2ccccc2)N(S(=O)(=O)c2ccc(C)cc2)C1 (stereo not given) | 1.41 | -0.975 | 0.034 | -0.105 | -0.163 | -0.0758 | 0.156 | 0.471 | 1.28 | 0.19 | 0.632 | -0.685 (inactive) | 0.101 | -0.0439 | 0.66 | 2.5 | 0.763 | 0.579 | 0.725 | 0.789
CC(C)C(O)C1C=CC2C(=O)N(c3ccccc3)C(=O)C2N1Nc1ccc(C#N)cc1 (stereo not given) | 0.931 | 0.993 | 1.11 | 0.875 | 0.717 | -0.0522 | -0.452 | 0.843 | 0.892 | 1.36 | 1.03 | 2.09 (inactive) | 0.276 | 0.0883 | 0.842 | 2.73 | 0.997 | 1.26 | -0.387 | 1.19
COc1ccc([Si](C)(C)[C@H]2[C@H](CCn3cc([C@H](O)c4ccccc4)nn3)O[C@@]3(C(=O)N(Cc4cccc(N5CCC5=O)c4)c4ccccc43)[C@@H]2C)cc1 | -0.268 | -1.73 | 0.183 | 0.318 | 0.193 | -0.114 | 0.0278 | -0.118 | 0.412 | 0.167 | 0.31 | -0.0916 (inactive) | -0.219 | -0.245 | 0.115 | 1.12 | -0.166 | 0.316 | 0.317 | 0.47
C=CCC(OC(C)=O)[C@@H]1[C@@H](N(Cc2cccc3ccccc23)C(=O)c2cccc3ccccc23)c2cc(OCCCO)ccc2N1C(=O)c1ccc2ccccc2n1 (stereo not given in full) | -0.316 | 1.21 | 0.146 | -0.301 | 0.117 | -0.208 | -0.138 | 0.151 | -0.117 | -0.198 | -0.0648 | 0.639 (inactive) | 0.0556 | -0.0323 | -0.12 | 0.656 | -0.342 | -0.0153 | 0.366 | -0.0505
O=C(CS)NCCCCCCNC(=O)[C@H]1C[C@H]2C(=O)N3CCC[C@H]3C(=O)N2[C@H]1c1cccc(OCCO)c1 | 1.36 | -0.36 | 0.36 | 0.803 | 0.0685 | -0.0236 | 0.251 | -0.353 | 0.557 | 0.383 | 0.0023 | -0.254 (inactive) | 0.0242 | -0.105 | 0.528 | 2.51 | 0.407 | 1.29 | 0.97 | 1.02
Cc1ccc(S[C@]2(C(=O)NCc3ccccc3)CC(=O)N(Cc3ccccc3)[C@@H]2c2ccc(CO)cc2)cc1 | 1.42 | -2.1 | -0.934 | -0.344 | -0.195 | -0.0395 | -0.0977 | -0.364 | 1.2 | -0.593 | -0.398 | 0.115 (inactive) | -0.25 | -0.149 | 0.654 | 1.86 | 0.569 | 0.176 | -0.525 | 0.423
COC(=O)[C@@]1(Cc2ccccc2)N=C(c2ccc(OCCCO)cc2)O[C@H]1c1ccccc1N=[N+]=[N-] | 1.33 | -0.749 | 0.241 | -0.203 | -1.07 | -0.0405 | 0.297 | 0.781 | 2.83 | 0.778 | -0.541 | 2.98 (inactive) | 0.104 | 0.114 | 0.111 | 1.37 | 0.863 | 1.06 | 0.968 | 0.649
N#Cc1ccc(NN2C(C(O)C3CCCCC3)C=CC3C(=O)N(c4ccccc4)C(=O)C32)cc1 (stereo not given) | 1.48 | -0.785 | 0.0137 | 1.82 | 0.779 | 0.0859 | 0.294 | 1.32 | -0.102 | 1.09 | 0.919 | 0.417 (inactive) | 0.459 | 0.0636 | 0.184 | 2.62 | 0.236 | 1.29 | -0.915 | 1.21

From PubChem BioAssay
